Screen size: about 2,300 compounds; about 550 (24%) were called active. No rule for the calls is given here. Only a sample is shown. Potency and affinity values are given separately.
Test: Vero E6 cell cytotoxicity, dose response, cytotoxicity control for non-replicating M. tuberculosis project, secondary assay (AID 492998);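 also: 100% = vehicle-treated cells and 0% = background wells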
Conditions: series mostly up to 20 µM; viability: at the top concentration

Question: With `Cn1c(SCCOc2cccc(Cl)c2)nnc1-c1ccncc1` as the molecule, how does the “viability” value read?
Answer: Its value is 92.3% (inactive).

Question: With `O=C(Oc1ccccc1)c1cccc(COC(=O)c2cnccn2)c1` as the molecule, how does the “viability” value read?
Answer: The value was 92.2% (inactive).

Question: For `O=S(=O)(c1ccc(Cl)c2ccccc12)N1CCCC1`, which “viability” value is on record?
Answer: The value was 90.6% (inactive).

Question: For `c1ccc(-c2noc(CC3CCCCC3)n2)nc1`, which “viability” value is on record?
Answer: Its value is 93.4% (inactive).

Question: Which “viability” value does the source give for `O=C(COc1ccc(Cl)cc1)Nc1ccc2[nH]ncc2c1` here?
Answer: The value was 84.2% (inactive).

Question: With `CCOC(=O)C(C)Oc1ccc(OCc2ccccc2)cc1` (configuration not stated) as the molecule, how does the “viability” value read?
Answer: Its value is 85% (inactive).

Question: For `CC(C)c1ccc(OCC(=O)NCc2ccccc2)cc1`, which “viability” value is on record?
Answer: The value was 98.7% (inactive).

Question: With `Cc1cccc(NC(=O)c2ccc(OC3CSC3)cc2)c1` as the molecule, how does the “viability” value read?
Answer: The value was 95.8% (inactive).

Question: With `O=C(CCNc1ccc(Cl)cc1)c1cccs1` as the molecule, how does the “viability” value read?
Answer: The value was 93.9% (inactive).

Question: For `O=C(N/N=C/c1ccc([N+](=O)[O-])o1)c1ccc(NS(=O)(=O)c2cccs2)cc1`, which “viability” value is on record?
Answer: The value was 86.5% (inactive).

Question: Which “viability” value does the source give for `Cc1ccc(CC(=O)N2CCN(c3ccc([N+](=O)[O-])cc3)CC2)cc1` here?
Answer: Its value is 81.7% (inactive).

Question: Which “viability” value does the source give for `O=[N+]([O-])c1ccc(CN2CCN(c3ccccc3)CC2)o1` here?
Answer: Its value is 116% (inactive).

Question: Which “viability” value does the source give for `O=C(NNC(=O)c1cccs1)c1ccc(Br)o1` here?
Answer: The value was 104% (inactive).

Question: With `O=C(c1cccs1)N1CCN(c2ccc(Cl)cc2)CC1` as the molecule, how does the “viability” value read?
Answer: The value was 98.4% (inactive).

Question: With `O=[N+]([O-])c1ccc(N2CCN(Cc3ccc([N+](=O)[O-])o3)CC2)cc1` as the molecule, how does the “viability” value read?
Answer: The value was 87% (inactive).

Question: For `O=C1CCCC(O)=C1C=Nc1ccc2c(c1)oc1ccccc12`, which “viability” value is on record?
Answer: Its value is 88.5% (inactive).

Question: For `CCCCCCOc1ccc(C(=O)O)cc1C#N`, which “viability” value is on record?
Answer: Its value is 92.4% (inactive).

Question: With `CCC(=O)c1ccc(OC(=O)c2ccc(Br)o2)cc1` as the molecule, how does the “viability” value read?
Answer: Its value is 94% (inactive).

Question: Which “viability” value does the source give for `Cc1cccc2nc(CSc3nc4cc([N+](=O)[O-])ccc4s3)cn12` here?
Answer: Its value is 97.2% (inactive).

Question: For `Cc1nc2scc(-c3ccccc3)c2c(=O)o1`, which “viability” value is on record?
Answer: Its value is 102% (inactive).

Question: For `C=CCn1c(C)cc(C2=NNC(=NCc3ccccc3)SC2)c1C`, which “viability” value is on record?
Answer: The value was 84.2% (inactive).

Question: For `Cc1ccc2c(c1)c1c3n2CCN=C3CCC1`, which “viability” value is on record?
Answer: Its value is 109% (inactive).

Question: For `CCNC(=O)COC(=O)c1ccc(-c2nc3ccccc3s2)s1`, which “viability” value is on record?
Answer: The value was 109% (inactive).

Question: With `Cc1ccc(/C=N/NC(=O)c2ccncc2)o1` as the molecule, how does the “viability” value read?
Answer: The value was 100% (inactive).

Question: For `Cc1ccsc1/C=N/NC(=O)c1ccncc1`, which “viability” value is on record?
Answer: The value was 106% (inactive).

Question: Which “viability” value does the source give for `O=C(N/N=C/c1cccc2nccnc12)c1ccncc1` here?
Answer: Its value is 104% (inactive).

Question: For `O=C(N/N=C/c1ccc[nH]1)c1ccncc1`, which “viability” value is on record?
Answer: Its value is 103% (inactive).

Question: Which “viability” value does the source give for `Clc1ccccc1CSc1nnc([C@@H]2CCCN2)o1` here?
Answer: Its value is 98.8% (inactive).

Question: Which “viability” value does the source give for `Cc1cccc(Cc2cnc(NC(=O)C3=NCCN3)s2)c1` here?
Answer: Its value is 85.1% (inactive).

Question: Which “viability” value does the source give for `C=C[C@]1(C)C=C2CCC3[C@](C)(CCC[C@@]3(C)C(=O)O)C2CC1` (some centres not stated) here?
Answer: The value was 100% (inactive).

Question: For `S=C1NC2(CCCC2)N=C1c1ccccc1`, which “viability” value is on record?
Answer: The value was 107% (inactive).

Question: With `Cc1ccc(C)c(NC(=O)COC(=O)c2cc3ccccc3oc2=O)c1` as the molecule, how does the “viability” value read?
Answer: The value was 112% (inactive).

Question: With `CN1CCC(O)(c2ccccc2)C(C(=O)c2ccccc2)C1` (configuration not stated) as the molecule, how does the “viability” value read?
Answer: The value was 70.1% (inactive).

Question: Which “viability” value does the source give for `Cc1cccc(N2CCN(C(=O)Cn3sc4nc(C)cc(C)c4c3=O)CC2C)c1` (configuration not stated) here?
Answer: The value was 82.3% (inactive).

Question: Which “viability” value does the source give for `CCCOC(=O)NC1CCS(=O)(=O)C1` (configuration not stated) here?
Answer: The value was 93.6% (inactive).

Question: Which “viability” value does the source give for `CC(C)(C)c1csc(NC(=O)c2ccccc2O)n1` here?
Answer: The value was 76.7% (inactive).

Question: With `O=C(Nc1ncccn1)c1ccc([N+](=O)[O-])o1` as the molecule, how does the “viability” value read?
Answer: Its value is 91.3% (inactive).

Question: Which “viability” value does the source give for `O=C(CN1CCN(c2ccc([N+](=O)[O-])cc2)CC1)Nc1ccccn1` here?
Answer: The value was 93.9% (inactive).

Question: With `Cc1csc(NC(=O)c2cc([N+](=O)[O-])cc([N+](=O)[O-])c2)n1` as the molecule, how does the “viability” value read?
Answer: The value was 90.4% (inactive).

Question: With `O=C(Nc1nnc(COc2ccc(Cl)cc2)s1)c1ccco1` as the molecule, how does the “viability” value read?
Answer: The value was 102% (inactive).

Question: Which “viability” value does the source give for `O=C(Nc1nccs1)c1ccc(COc2ccc(Cl)cc2)o1` here?
Answer: The value was 99.7% (inactive).

Question: For `Fc1cccc2sc(N3CCCC3)nc12`, which “viability” value is on record?
Answer: Its value is 102% (inactive).

Question: Which “viability” value does the source give for `O=C(CCC1CCCC1)NCc1ccccn1` here?
Answer: The value was 95.9% (inactive).

Question: With `CCN(CC)S(=O)(=O)c1ccc(C(=O)OCn2nnc3ccccc3c2=O)cc1` as the molecule, how does the “viability” value read?
Answer: Its value is 102% (inactive).

Question: For `Nc1ccc(Br)c2cccnc12`, which “viability” value is on record?
Answer: The value was 78.7% (inactive).

Question: For `CCN(CC)c1ccc(-c2sc(Nc3ccccc3)n[n+]2-c2ccc(F)cc2)cc1`, which “viability” value is on record?
Answer: Its value is 94.7% (inactive).

Question: Which “viability” value does the source give for `Cc1cc(C(=O)N/N=C/c2cccc(Cl)c2Cl)no1` here?
Answer: Its value is 98.8% (inactive).

Question: With `CSc1ccc(NC(=O)Nc2cccn(Cc3ccccc3)c2=O)cc1` as the molecule, how does the “viability” value read?
Answer: The value was 70% (inactive).

Question: Which “viability” value does the source give for `CCN(CC)c1ccc(NC2CC(=O)N(CCc3ccc(OC)cc3)C2=O)cc1` (configuration not stated) here?
Answer: The value was 87% (inactive).

Question: Which “viability” value does the source give for `CN1C(c2ccccc2)CC(=NO)CC1c1ccccc1` (configuration not stated) here?
Answer: Its value is 101% (inactive).

Question: With `COc1ccc(-c2nnc(SCC(C)C)o2)cc1` as the molecule, how does the “viability” value read?
Answer: The value was 97.1% (inactive).

Question: For `COc1ccc(-c2nnc(NC(=O)C3=COCCO3)o2)cc1`, which “viability” value is on record?
Answer: Its value is 98.6% (inactive).

Question: With `O=C(COc1ccccc1)Nc1nnc(-c2ccc3c(c2)CCCC3)o1` as the molecule, how does the “viability” value read?
Answer: The value was 108% (inactive).

Question: For `O=C(CNC(=O)c1ccc(Br)cc1)c1ccc(Br)cc1`, which “viability” value is on record?
Answer: The value was 102% (inactive).

Question: Which “viability” value does the source give for `COC(=O)COc1ccc(-c2ccc(F)cc2)cc1C=O` here?
Answer: Its value is 109% (inactive).

Question: Which “viability” value does the source give for `CC(=O)Nc1ccc(OC(=O)c2ccc(Br)c([N+](=O)[O-])c2)cc1` here?
Answer: The value was 91.4% (inactive).

Question: With `CC(C)C1O/C(=N/C(=O)Nc2ccc(Cl)c(Cl)c2)NC1=O` (configuration not stated) as the molecule, how does the “viability” value read?
Answer: Its value is 99.6% (inactive).

Question: For `COc1n[nH]c(C(=O)Nc2cc(F)ccc2C)c1[N+](=O)[O-]`, which “viability” value is on record?
Answer: The value was 86.7% (inactive).

Question: For `CC(C)(C)NC(=O)COC(=O)c1snc(C(=O)NC2CCCCC2)c1N`, which “viability” value is on record?
Answer: Its value is 89.4% (inactive).

Question: For `COc1ccc(NC(=O)COc2ccc3c(c2)CCC3)cc1`, which “viability” value is on record?
Answer: The value was 92.8% (inactive).

Question: With `O=C(OCC(=O)c1c[nH]c2ccccc12)c1ccc([N+](=O)[O-])s1` as the molecule, how does the “viability” value read?
Answer: Its value is 97.2% (inactive).

Question: Which “viability” value does the source give for `O=C(CN1CCOCC1)N/N=C/c1ccc(-c2ccc(Br)cc2)o1` here?
Answer: Its value is 87% (inactive).
